Where “and” joins values, the source holds several entries; their conditions need not be identical. Equal entries are not always repeated. About 83,000 compounds went through this panel and 20% of them were active in at least one assay; those are over-represented in the sample as a whole.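 Growth was measured after 48 h exposure to one concentration of compound in 96-well plates. Values under 10 count as active.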 Calls of active or inactive are those of the source.
Test system: MDA-MB-468 breast
Test: NCI-60 one-dose screen, 48 h (100 = growth as untreated, 0 = no growth, -100 = all killed)
Details: 10 µM unless noted

**Q.** `CSc1ccccc1NP1(=O)OCC(C)([N+](=O)[O-])CO1` (stereo not given) was tested. Which growth did it give?
**A.** Its growth is 105% (inactive).

**Q.** With `CC(=O)O[C@H]1CCC2(C)C(=CCC3C2CCC2(C)/C(=N/OC(=O)c4ccc(N(CCCl)CCCl)cc4)CCC32)C1` (stereo not given in full) as the compound, how does the growth read?
**A.** The growth was 79.9% (inactive).

**Q.** With `CNC(=O)Oc1ccc2c(c1)OCO2` as the compound, how does the growth read?
**A.** Its growth is 94.6% (inactive).

**Q.** With `CCOP(=O)(Nc1ccc2c(c1)/C(=N/NC(N)=S)c1ccccc1-2)OCC` as the compound, how does the growth read?
**A.** The growth was 86% (inactive).

**Q.** With `COc1ccc(C/C(C)=C(\c2ccc(OCCN3CCOCC3)cc2)c2ccc(OC(=O)Cc3ccccc3)cc2)cc1` as the compound, how does the growth read?
**A.** Its growth is -33.4% (active).

**Q.** Which growth does the source give for `CCOP(=O)(NC)OCC` here?
**A.** Its growth is 94.2% (inactive).

**Q.** For `CCCCCCCCCCCCCC[P+](CCCCCC)(CCCCCC)CCCCCC`, which growth is on record?
**A.** The growth was -88.3% (active).

**Q.** Which growth does the source give for `CCN1C(=O)C(=C/C=C/c2ccccc2)C(=O)N(CC)C1=O` here?
**A.** Its growth is 93.1% (inactive).

**Q.** With `CC(=O)ONc1ccc([N+](=O)[O-])c(C(F)(F)F)c1` as the compound, how does the growth read?
**A.** Its growth is 118% (inactive).

**Q.** How did the growth turn out when `COC(=O)[C@@H](C)C[C@H](Cc1ccccc1)NC(=O)c1csc([C@@H](C[C@H](C(C)C)N(C)C(=O)[C@@H](NC(=O)[C@H]2CCCCN2C)C2CC2)OC(C)=O)n1` was run?
**A.** Its growth is 0.846% (active).

**Q.** Which growth does the source give for `C=C[Se]CC(=O)/C=C/c1ccccc1` here?
**A.** Its growth is 85.6% (inactive).

**Q.** How did the growth turn out when `Nc1cccnc1` was run?
**A.** Its growth is 130% (inactive).

**Q.** Which growth does the source give for `C/C(=C\c1ccn(-c2ccc(N)cc2C(F)(F)F)n1)[C@@H]1C[C@@H]2O[C@]2(C)CCC[C@H](C)[C@H](O)[C@@H](C)C(=O)C(C)(C)[C@@H](O)CC(=O)O1` here?
**A.** Its growth is 28.6% (inactive).

**Q.** For `CC(C)COC(=O)Cc1ccccc1`, which growth is on record?
**A.** Its growth is 101% (inactive).

**Q.** For `CC1=C(CN(O)C(N)=O)C2=C(C)C3(CC3)[C@](C)(O)C(=O)C2=C1`, which growth is on record?
**A.** Its growth is -65.6% (active).

**Q.** With `COP(=S)(N1CC1)N1CC1` as the compound, how does the growth read?
**A.** Its growth is 110% (inactive).

**Q.** How did the growth turn out when `CC(/C=N/N=C(N)N)=N\N=C(N)N` was run?
**A.** Its growth is 88.7% (inactive).

**Q.** For `CCOP(=O)(OCC)C(=O)N(CC)CC`, which growth is on record?
**A.** The growth was 90.3% (inactive).

**Q.** `O=[N+]([O-])c1cnc[nH]1` was tested. Which growth did it give?
**A.** Its growth is 108% (inactive).

**Q.** How did the growth turn out when `CC[C@H](C)[C@H](NC(=O)C12C3C4C1C1C2C3C41NC(C)=O)C(=O)N(C)[C@H](C[C@@H](OC(C)=O)c1nc(C(=O)N[C@@H](Cc2ccccc2)C[C@H](C)C(=O)OC)cs1)C(C)C` (stereo not given in full) was run?
**A.** Its growth is 11.5% (inactive).

**Q.** Which growth does the source give for `Nc1c(F)cc(-c2nc3cc(F)ccc3[se]2)cc1Br` here?
**A.** The growth was -35.4% (active).

**Q.** Which growth does the source give for `Nc1ccc(S(=O)(=O)F)cc1` here?
**A.** The growth was 107% (inactive).

**Q.** How did the growth turn out when `ClCCN(CCCl)c1ccc(-n2cnc3c(Cl)ncnc32)cc1` was run?
**A.** Its growth is -43.5% (active).

**Q.** With `C[N+]12CN3CN(CN(C3)C1)C2` as the compound, how does the growth read?
**A.** The growth was 119% (inactive).

**Q.** How did the growth turn out when `Nc1ccc(Cl)cc1` was run?
**A.** Its growth is 97% (inactive).

**Q.** `Nc1ccc2c(c1)Cc1cc(Br)ccc1-2` was tested. Which growth did it give?
**A.** The growth was 85.2% (inactive).

**Q.** For `COc1cccc2c1cc([N+](=O)[O-])c1c(C(=O)O)cc3c(c12)OCO3`, which growth is on record?
**A.** Its growth is -46.6% (active) and 100% (inactive).

**Q.** With `O1[As]2O[As]3O[As]1O[As](O2)O3` as the compound, how does the growth read?
**A.** Its growth is -63.2% (active).

**Q.** `COC(=O)C1OC(Oc2ccc(N(CCCl)CCCl)cc2)C(OC(C)=O)C(OC(C)=O)C1OC(C)=O` (stereo not given) was tested. Which growth did it give?
**A.** Its growth is 28.3% (inactive).

**Q.** With `C[C@@H]1O[C@@H](O[C@H]2C[C@@H](O)[C@]3(CO)C4C(CC[C@]3(O)C2)[C@@]2(O)CC[C@H](C3=CC(=O)OC3)[C@@]2(C)C[C@H]4O)[C@H](O)[C@H](O)[C@H]1O` (stereo not given in full) as the compound, how does the growth read?
**A.** Its growth is -68.2% (active).

**Q.** Which growth does the source give for `CCCCCCCC[n+]1ccc2ccccc2c1` here?
**A.** Its growth is 8.79% (active).

**Q.** With `CCOP(=O)(OCC)Oc1ccc(Sc2ccc(OP(=O)(OCC)OCC)cc2)cc1` as the compound, how does the growth read?
**A.** The growth was 107% (inactive).

**Q.** How did the growth turn out when `CC(=O)N1N=C(c2ccccc2)CC1c1sc(N(CCCl)CCCl)nc1Cl` (stereo not given) was run?
**A.** The growth was 92.6% (inactive).

**Q.** `CC(=O)O[C@H](C[C@H](C(C)C)N(C)C(=O)[C@@H](NC(=O)[C@H]1CCCCN1C)C(C)C)c1nc(C(=O)N[C@@H](Cc2ccccc2)C[C@H](C)C(=O)O)c(C)s1` was tested. Which growth did it give?
**A.** The growth was 11.4% (inactive).

**Q.** With `Fc1ccc2c(c1)c(-c1nc(-c3c[nH]c4ncccc34)cs1)cn2CCN1CCOCC1` as the compound, how does the growth read?
**A.** The growth was 43.8% (inactive).

**Q.** Which growth does the source give for `CCC1(CCSC#N)C(=O)NC(=O)NC1=O` here?
**A.** The growth was 107% (inactive).

**Q.** How did the growth turn out when `CN1CC(CNC(=O)OCc2ccccc2)CC2c3cccc4c3c(cn4C)CC21` (stereo not given) was run?
**A.** The growth was -42.6% (active).

**Q.** Which growth does the source give for `Oc1ccc(Br)cc1CN1CCN(Cc2ccc(Cl)cc2)CC1` here?
**A.** The growth was 95.9% (inactive).

**Q.** For `C[C@]12CC[C@@H]3c4ccc(OC(=O)Cc5ccc(N(CCCl)CCCl)cc5)cc4CC[C@H]3[C@@H]1CC[C@@H]2OC(=O)Cc1ccc(N(CCCl)CCCl)cc1`, which growth is on record?
**A.** Its growth is 104% (inactive).

**Q.** With `N#CCCc1ccccc1` as the compound, how does the growth read?
**A.** Its growth is 101% (inactive).
